We go through eight molecules from PubChem BioAssay (Tox21).

Where “and” joins values, the source holds several entries; their conditions need not be identical. Equal entries are not always repeated. Results filed as inconclusive are left out. The source holds several records for some structures; these can differ, active in one and inactive in another. Calls of active or inactive are those of the source. Unless noted, calls come from the whole dose curve; as a rule, active = well fitted curve in the direction sought with a large enough effect in the repeat runs; inconclusive = weak or mixed curves; inactive = no such curve, though single readings can be large; an effect the other way counts as inactive or inconclusive.

Assay [1] can be described thus: qHTS assay to identify small molecule agonists of the estrogen receptor alpha (ER-alpha) signaling pathway in the presence of an antagonist - cell viability counter screen (AID 1259386).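 Note: series mostly up to about 92 µM; cells exposed to compounds for 22 h at 37 °C before the viability read; nearly all actives have a fitted effect of over 30% in size.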 Summed up:
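Cell viability in VM7Luc4E2 cells (endogenous full-length ER-alpha) measured by CellTiter-Fluor fluorescence in the same wells as the luciferase screen. Cells pre-cultured 5 days in charcoal-stripped serum, then treated 22 h with compounds at 15 concentrations plus 10.0nM ICI-182,780.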
Background: qHTS replaces the single test concentration by a dilution series.

The target of assay [2] is Progesterone receptor (Homo sapiens) (UniProt P06401). As to the kind of experiment: qHTS assay to identify small molecule agonists of the progesterone receptor (PR) signaling pathway (AID 1346784; calls by dose curve; note: nearly all actives have a fitted effect of over 30% in size; note: potency is the fitted concentration of half-maximal effect). Summed up:
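The screen uses PR-UAS-bla HEK 293T cells in charcoal-stripped serum (2%). Compounds are applied for 16 hr at 37C after a 6 hr pre-incubation, and reporter activity is detected with a FRET beta-lactamase substrate after 2 hr at room temperature.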

Assay [3] shares this target. Put plainly: qHTS assay to identify small molecule antagonists of the progesterone receptor (PR) signaling pathway (AID 1346795; active = well fitted inhibition curve with a large enough effect in the signal ratio in the repeat runs, not every such curve was filed as active; the % refers to the signal ratio; note: potency is the fitted concentration of half-maximal effect). Summed up: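 After 6 hr plating at 37C in 2% stripped-serum medium, PR-UAS-bla HEK293T cells got compounds, then 1 nM R5020. Sixteen hours later, LiveBLAzer substrate was applied for 2 hr at room temperature and fluorescence was recorded.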

Assay [4] in a line: qHTS assay to identify small molecule antagonists of the progesterone receptor (PR) signaling pathway - cell viability counter screen (AID 1346798). Note: series mostly up to about 92 µM; nearly all actives have a fitted effect of over 50% in size. Summed up:
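Viability was determined by ATP-based luminescence (CellTiter-Glo) in PR-UAS-bla HEK293T cells cultured in 2% charcoal-stripped serum and incubated 16 hr with compounds under R5020 stimulation.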

Assay [5] in a line: qHTS assay to identify small molecule agonists of the progesterone receptor (PR) signaling pathway - cell viability counter screen (AID 1346799; calls by dose curve; note: nearly all actives have a fitted effect of over 45% in size). Summed up: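 Viability was scored by ATP luminescence (CellTiter-Glo, 30 min, room temperature) in the same wells used for the reporter readout, after 16 hr compound exposure of PR-UAS-bla HEK293T cells.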
Assay [6] can be described thus: qHTS assay to identify small molecule antagonists of the TGF-beta/Smad signaling pathway - cell viability counter screen (AID 1346824). Note: nearly all actives have a fitted effect of over 50% in size. Summed up:
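SBE-bla HEK 293T cells, incubated overnight, then compound plus 0.25 ng/mL TGF-beta1 (stock added) for 5 hr at 37 C. Viability was read in the same wells by CellTiter-Glo luminescence after 30 min at room temperature.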

The nature of assay [7]: qHTS assay to identify small molecule agonists of the TGF-beta/Smad signaling pathway - cell viability counter screen (AID 1346829). Note: top concentration of the series differs between compounds; nearly all actives have a fitted effect of over 45% in size. Summed up:
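Luminescence from CellTiter-Glo, read after a 30 min room-temperature incubation, gives cell viability of SBE-bla HEK 293T cells treated 5 hr with compounds at 37 C.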

The nature of assay [8]: qHTS assay to identify small molecule agonists of the TGF-beta/Smad signaling pathway (AID 1346859; active = well fitted activation curve with a large enough effect in the signal ratio in the repeat runs, not every such curve was filed as active; the % refers to the signal ratio; note: series mostly up to about 77 µM). Summed up:
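Dual-wavelength fluorescence (460/530 nm emission) quantified beta-lactamase expression under the Smad binding element in HEK 293T cells following 5 hr compound treatment at 37 C.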

The nature of assay [9]: Human pregnane X receptor (PXR) small molecule agonists, qHTS cell viability counter screen (AID 1346977). Note: nearly all actives have a fitted effect of over 50% in size. Note: potency is the fitted concentration of half-maximal effect. Summed up:
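HepG2 cells stably carrying the PXR-Luc reporter are cultured with 5% charcoal-stripped FBS and treated with compounds for 24hr. CellTiter-Fluor is added at 23hr and fluorescence is read after 1hr.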

Assay [10] can be described thus: Caspase-3/7 induction in HepG2 cells by small molecules, qHTS assay (AID 1346978). Note: nearly all actives have a fitted effect of over 15% in size. Summed up:
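Wild-type HepG2 cells, 2,000/well, settled 5 hr at 37 C and 5% CO2, then compound-treated for 17 hr; caspase-3/7 activity read by luminescent Caspase-Glo 3/7 after 30 min at room temperature.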

The nature of assay [11]: Caspase-3/7 induction in CHO-K1 cells by small molecules, qHTS cell viability counter screen (AID 1346979). Note: nearly all actives have a fitted effect of over 35% in size. Note: potency is the fitted concentration of half-maximal effect. Summed up: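 Seeding: 1,500 CHO-K1 cells/well. Rest: 5hr, 37C. Treatment: compounds in DMSO, 16hr. Read: CellTiter-Fluor, 1hr, fluorescence.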
Assay [12] can be described thus: Caspase-3/7 induction in CHO-K1 cells by small molecules, qHTS assay (AID 1346980). Note: nearly all actives have a fitted effect of over 15% in size. Summed up:
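Wild-type CHO-K1 cells exposed to compounds for 17hr at 37 C, 5% CO2. Caspase-3/7 activity then measured by Caspase-Glo 3/7 luminescence after 30min at room temperature.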

Assay [13] is described as follows: Caspase-3/7 induction in HepG2 cells by small molecules, qHTS cell viability counter screen (AID 1346981). Note: series mostly up to about 92 µM; nearly all actives have a fitted effect of over 30% in size. Summed up:
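Wild-type HepG2 cells, 2,000/well, settled 5 hr at 37 C, 5% CO2 before compound addition. Viability read by CellTiter-Fluor fluorescence, reagent added after 16 hr compound exposure, then 1 hr at 37C, in the same wells as the caspase read.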

The target in assay [14] is Nuclear receptor subfamily 1 group I member 2 (Homo sapiens) (UniProt O75469). As to the kind of experiment: Human pregnane X receptor (PXR) small molecule agonists, qHTS assay (AID 1346982). Note: nearly all actives have a fitted effect of over 35% in size. Note: potency is the fitted concentration of half-maximal effect. Summed up:
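PXR-Luc HepG2 reporter cells (CYP3A4-driven luciferase) in 5% charcoal-stripped FBS medium, plated 5 h before compound addition, then treated 24 h at 37C. Luciferase read by ONE-Glo luminescence after 30 min at room temperature.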

The target of assay [15] is Cytochrome P450 2D6 (Homo sapiens) (UniProt P10635). As to the kind of experiment: Cytochrome P450 Family 2 Subfamily D Member 6 (CYP2D6) small molecule antagonists: luciferase reporter qHTS assay (AID 1671196). Note: nearly all actives have a fitted effect of over 50% in size. Note: potency is the fitted concentration of half-maximal effect. Summed up: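 Cell-free P450-Glo system: CYP2D6 with proluciferin substrate was pre-incubated with compound for 10 min, then reacted with NADPH regeneration for 1 h at room temperature. Luciferin product was detected after 20 min, and data were reported as relative luminescence units.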
Sequence of Cytochrome P450 2D6 (Homo sapiens) (P10635 whole entry, looked up): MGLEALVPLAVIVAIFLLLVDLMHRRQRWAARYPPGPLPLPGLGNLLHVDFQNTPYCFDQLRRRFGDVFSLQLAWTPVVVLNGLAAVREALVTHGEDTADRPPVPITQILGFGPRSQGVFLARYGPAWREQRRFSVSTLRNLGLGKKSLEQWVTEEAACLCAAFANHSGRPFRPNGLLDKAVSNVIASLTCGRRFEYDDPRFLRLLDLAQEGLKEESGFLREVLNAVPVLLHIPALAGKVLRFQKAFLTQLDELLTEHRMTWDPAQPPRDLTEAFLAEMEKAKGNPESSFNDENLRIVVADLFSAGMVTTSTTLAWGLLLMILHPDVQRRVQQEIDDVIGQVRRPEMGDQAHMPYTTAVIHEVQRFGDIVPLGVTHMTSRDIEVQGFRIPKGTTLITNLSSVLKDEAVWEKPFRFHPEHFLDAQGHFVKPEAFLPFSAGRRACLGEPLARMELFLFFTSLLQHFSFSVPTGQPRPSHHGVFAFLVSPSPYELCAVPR
(In a reporter assay the amount or activity of a reporter protein is the signal.)

Assay [16] deals with Thyrotropin-releasing hormone receptor (Homo sapiens) (UniProt P34981). As to the kind of experiment: qHTS assay to identify small molecule agonists of the thyrotropin-releasing hormone receptor (TRHR) signaling pathway (AID 1346891; calls by dose curve;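 note: HEK293 cells expressing TRHR with calcium dye readout; series mostly up to about 58 µM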). Summed up: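 Kinetic fluorescence (3 min, 1 s intervals) reported intracellular calcium after compound transfer onto TRHR-Hek293 cells pre-loaded with dye for 2 h at 37 °C.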
Sequence of Thyrotropin-releasing hormone receptor (Homo sapiens) (P34981 whole entry, looked up): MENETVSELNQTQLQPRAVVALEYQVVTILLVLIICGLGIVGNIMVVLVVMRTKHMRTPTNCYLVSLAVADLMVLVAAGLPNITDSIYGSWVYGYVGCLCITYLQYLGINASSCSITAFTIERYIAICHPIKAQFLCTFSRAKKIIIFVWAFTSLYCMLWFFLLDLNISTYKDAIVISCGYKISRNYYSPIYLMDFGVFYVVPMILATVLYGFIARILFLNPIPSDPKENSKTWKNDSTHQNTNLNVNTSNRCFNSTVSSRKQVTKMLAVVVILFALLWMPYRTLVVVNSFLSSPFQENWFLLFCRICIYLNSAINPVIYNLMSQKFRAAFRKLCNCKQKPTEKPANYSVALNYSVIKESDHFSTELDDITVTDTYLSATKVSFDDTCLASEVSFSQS

Assay [17] deals with Nuclear receptor subfamily 1 group I member 2 (Rattus norvegicus) (UniProt Q9R1A7). As to the kind of experiment: Rat pregnane X receptor (rPXR) activation by small molecules, qHTS assay (AID 1346983). Note: nearly all actives have a fitted effect of over 20% in size. Particulars: rPXR luciferase reporter cells, One-Glo luminescence, 24 h; max activation: stronger effect = higher value. Summed up:
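Cell-based rPXR activation assay: rPXR cells, 2,000 per well, rested 5hr at 37 C, then exposed to compounds in DMSO for 24 hr at 37 C. Luciferase activity read by One-Glo luminescence after 30 min at room temperature.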

The target of assay [18] is Nuclear receptor subfamily 1 group I member 2 (Homo sapiens) (UniProt O75469). As to the kind of experiment: Human pregnane X receptor (PXR) activation by small molecules, qHTS assay (AID 1346985). Note: nearly all actives have a fitted effect of over 40% in size. Summed up:
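DPX-2 cells (HepG2 co-transfected with a PXR response element and a CYP3A4-promoter luciferase construct) were seeded at 2,000 per well, rested 5 hr at 37C, then exposed to DMSO-dissolved compounds for 24 hr. Activation was read as luciferase luminescence.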

Assay [19] shares this target. As to the kind of experiment: CYP3A4 induction through human pregnane X receptor (PXR) by small molecules, qHTS assay (AID 1346984). Note: nearly all actives have a fitted effect of over 40% in size. Summed up:
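DPX-2 HepG2 cells carrying a PXR response element and CYP3A4-promoter luciferase construct, treated with compounds 24 hr at 37C. Then P450-Glo CYP3A4 Luciferin-IPA substrate (3uM final) for 3 hr at 37C, One-Glo added, luminescence read.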
% is set by controls: 0 for no effect and ±100 for the full control effect.

Sequence of Nuclear receptor subfamily 1 group I member 2 (Homo sapiens) (O75469 whole entry, looked up): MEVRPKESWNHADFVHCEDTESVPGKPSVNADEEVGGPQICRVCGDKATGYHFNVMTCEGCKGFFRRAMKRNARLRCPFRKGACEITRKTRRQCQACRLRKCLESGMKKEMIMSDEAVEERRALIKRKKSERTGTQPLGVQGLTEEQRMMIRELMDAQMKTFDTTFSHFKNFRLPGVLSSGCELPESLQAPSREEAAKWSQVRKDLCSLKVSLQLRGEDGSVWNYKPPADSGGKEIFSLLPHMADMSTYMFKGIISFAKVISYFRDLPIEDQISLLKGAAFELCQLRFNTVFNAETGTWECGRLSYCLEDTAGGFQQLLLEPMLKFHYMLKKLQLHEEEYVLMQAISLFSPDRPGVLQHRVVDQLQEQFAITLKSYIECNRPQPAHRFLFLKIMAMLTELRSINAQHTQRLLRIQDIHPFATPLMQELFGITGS
Sequence of Nuclear receptor subfamily 1 group I member 2 (Rattus norvegicus) (Q9R1A7 whole entry, looked up): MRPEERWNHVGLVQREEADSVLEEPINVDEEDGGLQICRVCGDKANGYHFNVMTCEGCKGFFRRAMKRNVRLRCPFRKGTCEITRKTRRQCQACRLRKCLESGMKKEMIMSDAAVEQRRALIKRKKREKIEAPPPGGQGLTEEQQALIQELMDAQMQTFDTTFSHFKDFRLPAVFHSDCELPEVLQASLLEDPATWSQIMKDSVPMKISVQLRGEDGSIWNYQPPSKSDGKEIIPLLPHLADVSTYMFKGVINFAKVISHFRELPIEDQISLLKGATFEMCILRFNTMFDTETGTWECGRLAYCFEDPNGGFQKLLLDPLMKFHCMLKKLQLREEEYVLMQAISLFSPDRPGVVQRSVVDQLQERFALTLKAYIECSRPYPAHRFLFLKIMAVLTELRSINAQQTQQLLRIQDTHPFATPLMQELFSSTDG
Sequence of Progesterone receptor (Homo sapiens) (P06401 whole entry, looked up): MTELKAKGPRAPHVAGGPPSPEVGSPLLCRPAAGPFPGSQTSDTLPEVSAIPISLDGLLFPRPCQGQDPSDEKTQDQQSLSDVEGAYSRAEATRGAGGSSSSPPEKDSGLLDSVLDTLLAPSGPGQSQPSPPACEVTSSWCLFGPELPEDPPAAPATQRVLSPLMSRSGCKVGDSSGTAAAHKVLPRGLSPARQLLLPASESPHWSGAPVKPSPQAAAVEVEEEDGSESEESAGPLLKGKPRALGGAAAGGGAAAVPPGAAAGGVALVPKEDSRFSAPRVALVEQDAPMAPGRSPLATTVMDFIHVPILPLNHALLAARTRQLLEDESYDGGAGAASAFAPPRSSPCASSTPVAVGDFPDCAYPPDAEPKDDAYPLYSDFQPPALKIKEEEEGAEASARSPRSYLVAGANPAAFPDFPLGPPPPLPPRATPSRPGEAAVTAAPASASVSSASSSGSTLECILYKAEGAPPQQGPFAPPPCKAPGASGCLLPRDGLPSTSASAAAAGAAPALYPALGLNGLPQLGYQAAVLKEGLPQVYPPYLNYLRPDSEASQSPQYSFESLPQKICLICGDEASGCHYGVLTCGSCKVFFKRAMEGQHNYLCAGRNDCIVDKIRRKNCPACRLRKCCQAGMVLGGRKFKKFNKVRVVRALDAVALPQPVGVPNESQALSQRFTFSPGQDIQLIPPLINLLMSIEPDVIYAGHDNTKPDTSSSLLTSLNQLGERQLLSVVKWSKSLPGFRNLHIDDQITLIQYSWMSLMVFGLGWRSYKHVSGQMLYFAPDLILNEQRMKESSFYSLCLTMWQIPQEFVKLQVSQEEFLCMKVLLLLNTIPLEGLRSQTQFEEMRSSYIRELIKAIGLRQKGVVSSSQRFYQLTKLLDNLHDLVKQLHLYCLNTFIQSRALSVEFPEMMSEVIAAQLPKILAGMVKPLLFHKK

As to `COC(=O)c1ccc(C=O)cc1`, the Potency result in [1], in assay [2], in assay [3], in assay [4], in assay [5] and in assay [6] was “inactive” in each case. In addition, the Potency result in assay [7], in assay [9], in assay [10], in [11], in assay [13] and in assay [14] was “inactive” each time. Moreover, in assay [15], the Potency result was “inactive”. Moreover, the molecule was classed as inactive in assay [8] and in assay [12].
Regarding `C#C[C@]1(O)CC[C@H]2[C@@H]3CCc4cc(O)ccc4[C@H]3CC[C@@]21C`, the Potency result in assay [1], in assay [6], in [7], in [16], in assay [9] and in assay [13] was “inactive” each time. Also, in [15], the Potency entry is “inactive”. For the same molecule, the Potency in [2] was 271 nM (active); in [11], 54.1 µM (active) and 54.5 µM (active). Moreover, the outcome in assay [8] and in [12] was inactive. The max activation in assay [17] was 10.3% (inactive).
For the molecule `NCCNc1cccc2ccccc12`, the Potency result in [1], in assay [2], in [3], in assay [5], in assay [6] and in assay [7] was “inactive” each time. For the same molecule, the Potency entry in assay [16], in [10], in [13], in assay [14] and in assay [18] was “inactive” in each case. Moreover, the molecule was classed as inactive in assay [8] and in [12]. In addition, the Potency was 50.1 µM (active) and inactive in assay [9]; 66.9 µM (active) and inactive in assay [11]; 5.02 µM (active) and 9.79 µM (active) and 12.3 µM (active) in assay [15]. For the same molecule, the max activation in [17] is -4.28% (inactive).
In the case of `CCCCC/C(C=O)=C\c1ccccc1`, the Potency entry in assay [1], in [2], in [3], in assay [4], in assay [5] and in [6] was “inactive” throughout. For the same molecule, the Potency entry in assay [7], in assay [9], in assay [11], in [13], in assay [14] and in assay [19] was “inactive” throughout. The Potency entry in assay [18] was “inactive”. The result in [8] and in assay [12] was inactive. For the same molecule, in assay [17], the max activation is -0.992% (inactive). For the same molecule, the Potency in assay [15] was 63.4 µM (active) and inactive.
Take `C[C@]12C=CC(=O)C=C1CC[C@@H]1[C@@H]2C(=O)C[C@@]2(C)[C@H]1CC[C@]2(O)C(=O)CO`: the Potency entry in assay [1], in [2], in assay [4], in assay [5], in assay [6] and in assay [7] was “inactive” in each case. Moreover, the Potency result in assay [9] and in assay [13] was “inactive” in each case. Moreover, the result in assay [8] and in assay [12] was inactive.
On to `COc1cc2c(c(OC)c1OC)-c1ccc(OC)c(=O)cc1[C@@H](NC(C)=O)CC2`, for which the Potency entry in assay [1], in assay [2], in assay [6], in [7], in assay [9] and in assay [13] was “inactive” in each case. Besides, the Potency result in assay [15] is “inactive”. Further, the call in assay [8] and in assay [12] was inactive. The Potency in assay [11] was 381 nM (active) and 43.3 nM (active) and 298 nM (active); in assay [14], 2.14 µM (active) and 5.4 nM (active).
`O=c1c(-c2ccc(O)cc2)coc2cc(O)cc(O)c12`: the Potency entry in [1], in assay [2], in [4], in [6], in assay [7] and in [9] was “inactive” in each case. The Potency result in assay [10], in [13] and in [15] was “inactive” each time. For the same molecule, the Potency in assay [3] was 23.9 µM (active) and 17.2 µM (active) and 13.3 µM (active); in assay [11], 60.1 µM (active) and 48.6 µM (active); in [14] it was 47.7 µM (active) and 30.6 µM (active) and 29.8 µM (active). In addition, the molecule was classed as inactive in assay [8] and in [12].
Regarding `COCC(C)N` (centres undefined), the Potency entry in assay [1], in assay [4], in [5], in assay [6], in [7] and in assay [16] was “inactive” each time. Also, the Potency result in assay [9], in assay [11], in assay [13], in assay [14] and in assay [15] was “inactive” each time. For the same molecule, the outcome in [8] and in assay [12] was inactive.
